Inconclusive results are not listed. Activity calls are given as the source filed them. Unless noted, calls follow the shape of the dose curve; as a rule, active = well fitted curve in the direction sought with a large enough effect; inconclusive = small, poorly fitted or top-dose-only effect, or another doubt; inactive = no such curve, though single readings can be large; an effect the other way counts as inactive or inconclusive.
Assays:
[1] = Quantitative high throughput screen for delayed death inhibitors of the malarial parasite plastid, 96 hour incubation (AID 488745); settings: Plasmodium falciparum growth; series mostly up to 28.7 µM; also: nearly all actives have a fitted effect of over 70% in size
Method in brief: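 Luciferase-expressing P. falciparum in erythrocytes (2% hematocrit, 0.1% parasitemia) incubated with compound for 96 h at 37 C, 5% CO2, in RPMI 1640 with 0.5% Albumax. Growth inhibition read as decreased luminescence.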

[2] = Quantitative high throughput screen for delayed death inhibitors of the malarial parasite plastid, 48 hour incubation (AID 488752); settings: Plasmodium falciparum growth; series mostly up to 28.7 µM; also: nearly all actives have a fitted effect of over 65% in size
Method in brief: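 Erythrocytes infected with firefly luciferase-expressing P. falciparum (2% hematocrit, 0.1% parasitemia) cultured with compound for 48 h at 37 C, 5% CO2, in RPMI 1640/0.5% Albumax. Growth inhibition read as loss of luminescence.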

[3] = biological target: M-phase phosphoprotein 8 (Homo sapiens) (UniProt Q99549); experiment: qHTS Validation Assay for Inhibitors for MPP8 Chromodomain Interactions with Methylated Histone Tails (AID 488949); settings: AlphaScreen MPP8 binding to H3K9me3 peptide; series mostly up to 57.1 µM; also: top concentration of the series differs between compounds; nearly all actives have a fitted effect of over 55% in size
Sequence of M-phase phosphoprotein 8 (Homo sapiens) (Q99549 whole entry, looked up): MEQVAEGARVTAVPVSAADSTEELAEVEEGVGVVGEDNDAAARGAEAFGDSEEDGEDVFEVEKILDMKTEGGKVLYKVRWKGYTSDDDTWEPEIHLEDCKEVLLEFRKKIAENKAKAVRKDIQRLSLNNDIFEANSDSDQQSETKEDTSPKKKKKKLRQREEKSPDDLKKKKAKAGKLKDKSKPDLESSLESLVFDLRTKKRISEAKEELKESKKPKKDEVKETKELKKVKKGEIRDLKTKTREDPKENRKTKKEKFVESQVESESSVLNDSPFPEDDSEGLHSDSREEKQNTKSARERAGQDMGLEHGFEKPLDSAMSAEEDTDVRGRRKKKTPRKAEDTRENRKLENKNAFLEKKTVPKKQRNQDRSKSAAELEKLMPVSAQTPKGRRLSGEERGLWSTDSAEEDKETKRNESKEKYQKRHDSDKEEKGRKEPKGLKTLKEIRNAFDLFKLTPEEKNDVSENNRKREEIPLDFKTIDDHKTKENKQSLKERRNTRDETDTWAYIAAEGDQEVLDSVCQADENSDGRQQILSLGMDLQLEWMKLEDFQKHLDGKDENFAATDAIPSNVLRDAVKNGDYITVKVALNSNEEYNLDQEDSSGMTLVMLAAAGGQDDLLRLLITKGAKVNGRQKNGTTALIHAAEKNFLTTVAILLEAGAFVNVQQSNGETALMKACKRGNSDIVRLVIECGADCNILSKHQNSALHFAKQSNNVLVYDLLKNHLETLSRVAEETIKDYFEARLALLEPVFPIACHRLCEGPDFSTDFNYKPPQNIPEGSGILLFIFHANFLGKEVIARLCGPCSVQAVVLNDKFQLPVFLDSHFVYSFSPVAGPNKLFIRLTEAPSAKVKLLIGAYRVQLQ
Method in brief: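 MPP8 (50 nM) was pre-bound to 50 nM biotinylated H3(1-18)K9me3 peptide in PBS pH 7.4 with 0.01% Tween-20. Compounds were then added for 30 min at room temperature, and complex disruption was read by AlphaScreen with streptavidin donor and nickel-chelate acceptor beads.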

[4] = biological target: Tumor susceptibility gene 101 protein (Homo sapiens) (UniProt Q99816); experiment: qHTS Validation Assay for Iinhibitors of HIV-1 Budding by Blocking the Interaction of PTAP/TSG101 (AID 485342; calls by dose curve); settings: TSG101-PTAP binding, fluorescence polarization, 4-point titration; series mostly up to 115 µM
Sequence of Tumor susceptibility gene 101 protein (Homo sapiens) (Q99816 whole entry, looked up, the tested form may be a part): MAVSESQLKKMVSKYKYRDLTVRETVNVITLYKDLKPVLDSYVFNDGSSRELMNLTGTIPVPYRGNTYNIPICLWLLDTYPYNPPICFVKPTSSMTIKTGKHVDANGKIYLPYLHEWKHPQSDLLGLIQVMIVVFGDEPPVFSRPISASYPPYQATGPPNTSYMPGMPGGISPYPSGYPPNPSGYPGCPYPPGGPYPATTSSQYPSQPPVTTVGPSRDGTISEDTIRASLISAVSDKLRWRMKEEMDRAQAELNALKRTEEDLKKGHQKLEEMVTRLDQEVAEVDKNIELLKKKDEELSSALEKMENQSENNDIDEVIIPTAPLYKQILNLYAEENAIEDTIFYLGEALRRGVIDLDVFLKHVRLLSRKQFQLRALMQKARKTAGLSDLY
Method in brief: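 Tsg101 binding domain (10 uM) with FITC-labeled PTAP peptide (50 nM) in HEPES pH 7.5 buffer, 20 min at r.t. with compounds. Binding measured by fluorescence polarization.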

[5] = qHTS Validation Assay to Find Inhibitors of Chronic Active B-Cell Receptor Signaling (AID 485345; active = well fitted curve in the direction sought with a large enough effect in the main read-out, with a control signal flat, not every such curve was filed as active); settings: ABC-DLBCL cells, chronic BCR signaling reporter, CBG luciferase; series mostly up to 46.1 µM
Method in brief: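 TMD8 ABC-DLBCL cells stably carrying doxycycline-inducible IkappaBalpha–green luciferase fusion plus unfused red luciferase; compounds 46 uM to 3 nM, 4 h at 37C with doxycycline. Corrected green/red luminescence ratio normalized to 10 uM MG-132 and basal cell wells; curves fitted.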

[6] = biological target: Beta-2 adrenergic receptor (Homo sapiens) (UniProt P07550); experiment: qHTS validation assay of beta-arrestin-biased ligands of beta2-adrenergic receptor (AID 485366); settings: cell-based beta-arrestin recruitment to ADRB2, qHTS; series mostly up to 46.1 µM
Sequence of Beta-2 adrenergic receptor (Homo sapiens) (P07550 whole entry, looked up): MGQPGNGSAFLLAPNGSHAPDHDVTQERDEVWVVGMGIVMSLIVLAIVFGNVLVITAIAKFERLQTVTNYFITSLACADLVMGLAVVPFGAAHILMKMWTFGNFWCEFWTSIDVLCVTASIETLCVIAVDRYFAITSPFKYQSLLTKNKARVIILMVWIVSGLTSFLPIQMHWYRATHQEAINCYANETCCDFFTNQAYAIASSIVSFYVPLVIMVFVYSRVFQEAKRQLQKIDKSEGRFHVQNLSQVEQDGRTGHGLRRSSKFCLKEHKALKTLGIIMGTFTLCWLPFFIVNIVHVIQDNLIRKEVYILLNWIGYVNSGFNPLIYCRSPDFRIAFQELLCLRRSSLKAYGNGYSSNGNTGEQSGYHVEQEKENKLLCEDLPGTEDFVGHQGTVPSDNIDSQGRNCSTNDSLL
Method in brief: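 Values derive from curve-fitted %Activity of a luminescent beta-arrestin recruitment reporter; compounds tested up to 46 microM on Tango cells for 18 hr at 37 degrees C, 5% CO2.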

[7] = biological target: Thioredoxin reductase 1, cytoplasmic (Rattus norvegicus) (UniProt O89049); experiment: qHTS Assay for Substrates of Mammalian Selenoprotein Thioredoxin Reductase 1 (TrxR1) (AID 488772); settings: purified TrxR1, NADPH consumption substrate assay; series mostly up to 57.1 µM;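 also: NADPH fluorescence in the first read after selenite addition and not the 8 min delta; a drop in NADPH fluorescence below the no-compound background marks a TrxR1 substrate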
Sequence of Thioredoxin reductase 1, cytoplasmic (Rattus norvegicus) (O89049 whole entry, looked up): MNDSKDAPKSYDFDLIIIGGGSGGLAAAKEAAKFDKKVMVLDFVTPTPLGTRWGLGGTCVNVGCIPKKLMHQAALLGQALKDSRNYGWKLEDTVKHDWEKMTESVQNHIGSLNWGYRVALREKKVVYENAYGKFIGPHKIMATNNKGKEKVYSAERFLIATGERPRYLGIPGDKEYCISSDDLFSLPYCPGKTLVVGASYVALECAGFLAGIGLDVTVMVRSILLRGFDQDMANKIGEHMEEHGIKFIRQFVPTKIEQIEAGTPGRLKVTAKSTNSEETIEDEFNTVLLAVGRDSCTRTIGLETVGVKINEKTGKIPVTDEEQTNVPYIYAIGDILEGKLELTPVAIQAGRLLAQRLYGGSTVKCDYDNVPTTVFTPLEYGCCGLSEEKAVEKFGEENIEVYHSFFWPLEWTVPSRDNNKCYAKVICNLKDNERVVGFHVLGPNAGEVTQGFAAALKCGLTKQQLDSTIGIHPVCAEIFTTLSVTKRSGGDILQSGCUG
Method in brief: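 Quantitative HTS in Tris-HCl buffer at pH 7.5 with EDTA and Tween-20, using rat TrxR1, 400 uM NADPH and 400 uM selenite (final). A fall in initial NADPH fluorescence relative to background marked substrate behaviour.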

[8] = biological target: Thioredoxin reductase 1, cytoplasmic (Rattus norvegicus) (UniProt O89049); experiment: qHTS Assay for Inhibitors of Mammalian Selenoprotein Thioredoxin Reductase 1 (TrxR1) (AID 488773); settings: purified TrxR1 enzyme activity; series mostly up to 57.1 µM;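 also: drop in NADPH fluorescence over an 8 min run after selenite addition; nearly all actives have a fitted effect of over 40% in size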
Description: The selenoprotein thioredoxin reductase (TrxR; EC 1.8.1.9) is a FAD containing homodimeric pyridine nucleotide-disulfide oxidoreductase with many cellular roles. Together with NADPH and its prime substrate thioredoxin (Trx), the enzyme forms the core of the Trx system. The mammalian Trx system exerts a wide spectrum of functions including redox regulation, antioxidant defense, regulation of transcription factors as well as support of cell growth and replication. Many of these functions involve the reduction of Trx, which may subsequently reduce a number of different substrates including ribonucleotide reductase, peroxiredoxins or NFkB. […]
This BioAssay is a validation of an NADPH fluorescence-based, dual-purpose qHTS rTrxR1 assay designed to find potential inhibitors and substrates of rTrxR1. […]
Assay protocol: 2 uL of reagents (buffer in column 4 as negative control and 90 nM rTrxR1 in columns 1-3 and 5-48) were dispensed into Greiner black solid-bottom 1,536-well assay plates, followed by 1 uL of NADPH (400 uM final concentration) to each well. […] The plate was immediately transferred to a ViewLux high-throughput CCD imager (PerkinElmer), wherein kinetic measurements of NADPH fluorescence (Ex 340 nm, Em 450 nm) were acquired (8 minute kinetic read, see Table 1). […]

[9] = biological target: Flap endonuclease 1 (Homo sapiens) (UniProt P39748); experiment: qHTS Validation Assay for the Inhibitors of Human Flap endonuclease 1 (FEN1) (AID 488816); settings: FEN1 nuclease activity, fluorogenic DNA substrate; series mostly up to 57.1 µM
Sequence of Flap endonuclease 1 (Homo sapiens) (P39748 whole entry, looked up): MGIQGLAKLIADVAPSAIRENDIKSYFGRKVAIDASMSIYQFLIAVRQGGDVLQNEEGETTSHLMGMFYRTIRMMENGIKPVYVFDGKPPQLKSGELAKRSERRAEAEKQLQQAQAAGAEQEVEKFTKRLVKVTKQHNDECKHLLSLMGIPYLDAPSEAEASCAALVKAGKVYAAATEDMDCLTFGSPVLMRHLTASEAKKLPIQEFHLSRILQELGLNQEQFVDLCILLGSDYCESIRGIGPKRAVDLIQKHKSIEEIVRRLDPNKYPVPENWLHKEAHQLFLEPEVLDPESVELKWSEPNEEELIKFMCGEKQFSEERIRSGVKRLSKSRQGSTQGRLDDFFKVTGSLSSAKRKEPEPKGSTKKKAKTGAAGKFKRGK
Method in brief: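 Human FEN1 (10 nM) preincubated 15 min at room temperature with compounds, then flap DNA substrate added at 50 nM final. Fluorescence read at 0 and 15 min; concentration-response fitted with four-parameter Hill equation.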

[10] = biological target: Chromobox protein homolog 1 (Homo sapiens) (UniProt P83916); experiment: qHTS Validation Assay for Inhibitors of HP1-beta Chromodomain Interactions with Methylated Histone Tails (AID 488953); settings: HP1-beta chromodomain / methylated histone peptide binding assay; series mostly up to 114 µM;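 also: loss of AlphaScreen luminescence from HP1-beta binding biotinylated H3K9me3 peptide; nearly all actives have a fitted effect of over 50% in size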
Sequence of Chromobox protein homolog 1 (Homo sapiens) (P83916 whole entry, looked up): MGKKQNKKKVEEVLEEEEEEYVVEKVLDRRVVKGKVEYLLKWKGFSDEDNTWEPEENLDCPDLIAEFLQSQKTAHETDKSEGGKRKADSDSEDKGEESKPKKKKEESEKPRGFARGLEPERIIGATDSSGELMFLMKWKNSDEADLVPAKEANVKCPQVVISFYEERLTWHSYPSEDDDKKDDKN
Method in brief: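 HP1-beta (50 nM) preformed 30 min with biotinylated H3(1-18)K9me3 peptide (50 nM) in PBS pH 7.4, 0.01% Tween-20. Compounds added for 30 min at room temperature. Complex disruption read by AlphaScreen with streptavidin donor/nickel chelate acceptor beads (10 ug/mL each).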

Measured: outcome

CCNC(=O)[C@H]1O[C@@H](n2cnc3c(N)nc(NCCc4ccc(CCC(=O)O)cc4)nc32)[C@H](O)[C@H]1O
inactive: [1] | [2] | [3]

C=CCc1cccc(C=NNC(=O)CN2CCN(Cc3ccccc3)CC2)c1O
inactive: [4] | [5] | [6] | [7] | [8] | [9] | [3] | [10]

C[C@H]1O[C@@H](n2cc(F)c(=O)[nH]c2=O)[C@H](O)[C@H]1O
inactive: [4] | [5] | [6] | [7] | [8] | [9] | [3] | [10]

From PubChem BioAssay (NCATS)
